An excerpt weighted towards active compounds, which were near 2.2% of everything screened.
Myeloid diff MLP: promotes myeloid progenitor differentiation; ER-HoxA9 myeloid progenitors, lysozyme-GFP differentiation, flow cytometry; calls only at 10 µM; hit rate 1% among 360,000; AID 624256;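 active means normalized GFP-positive differentiation at or above the plate's own cutoff, the solvent-only control mean plus 3 SD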;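 further: cells exposed to compound for four days before flow analysis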
MIN6 prolif-1: induces beta-cell replication in MIN6 cells | MIN6 cells proliferation, ATPlite luminescence, 48 h; cells starved in 0.2% serum; 100% = growth in 10% serum | proliferation, % at 10 µM | hit rate 0.29% among 330,000 | AID 2380;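 active means compounds whose signal lies at least 3.5 SD above the mean of all wells on their plate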
ABCB6 inh 2: inhibitors of human ABC transporter ABCB6; K562-ABCB6 porphyrin accumulation, flow cytometry, 1 h; active compounds read low; fluorescence ratio to DMSO, % at 10 µM; hit rate 0.19% among 360,000; AID 602162;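 active means fluorescence ratio to DMSO below 75%, the collection mean minus 3 SD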;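 further: signal is porphyrin accumulated inside mitochondria; lower ratio means ABCB6 inhibition with less porphyrin fluorescence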
Cardio protect: myocardial damage modulation in H9c2 cells; protection from H2O2 cell death, % at 20 µM; H9c2 cardiomyocytes, H2O2 injury protection, ATPLite, 2 h; AID 588492; hit rate 0.63% among 360,000;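 active means compounds giving at least 50% protection of heart cells from peroxide-induced death in the single-dose screen, raw or plate-pattern-corrected value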
iPSC survival up: increases survival of single human iPS cells; hiPSC single-cell survival, ATPlite luminescence; 100% = ROCK inhibitor wells, 0% = DMSO; survival enhancement, % at 20 µM; hit rate 0.044% among 360,000; in the data active means survival enhancement above about 18%;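 further: cells exposed to compounds for 16 hours before the ATP read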
MIN6 prolif-2: MIN6 beta-cell replication induction, confirmed; shares compounds with MIN6 prolif-1; MIN6 beta-cell proliferation, ATPlite luminescence, 48 h; cells kept in 0.2% serum; scaled between 0.2% and 10% serum; proliferation increase, % at 50 µM; 920 tested, under 10 active; AID 463095;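 active means proliferation increase above 40% at any of the four tested concentrations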
Of the large screens only hits and unclear results are named; the others gave an inactive call (follow-up assays come after a bar, where shown).

COc1ccc2nc(-c3ccccc3)cc(C(=O)N3CCC3)c2c1	none
COc1ccc(/C=C/C(=O)Nc2cc(S(=O)(=O)N3CCOCC3)ccc2N2CCCC2)cc1OC	MIN6 prolif-1 7.3 | MIN6 prolif-2 inactive
CCOC(=O)N1C(=O)[C@](CC)(c2ccccc2)N1C(=O)OCC	MIN6 prolif-1 12 | MIN6 prolif-2 inactive
CCOC(=O)c1ccc(NC(=O)CC2SC3=NCCN3C2=O)cc1 (configuration not stated)	MIN6 prolif-1 5.8 | MIN6 prolif-2 inactive
COc1cc2[nH]c(C(=O)N3CC(C)OC(C)C3)cc2c(OC)c1OC (configuration not stated)	MIN6 prolif-1 9.0 | MIN6 prolif-2 inactive
CCOC(=O)N1CCN(CC(c2ccccc2)c2ccccc2)CC1	none
O=C1CCC(=O)N1c1ccccc1	none
CCC[C@@H](O)c1cc2cc(OC)c(OC)cc2c(=O)o1	MIN6 prolif-1 12 | MIN6 prolif-2 inactive
N#Cc1nc(-c2ccccc2F)oc1N1CCN(C(=O)c2ccco2)CC1	none
C=CCNC(=O)c1ccccc1NC(=O)COc1ccccc1	MIN6 prolif-1 8.4 | MIN6 prolif-2 inactive
Cc1ccc(CNC(=O)C2CCCN(C(=O)Nc3ccc(F)cc3)C2)cc1 (configuration not stated)	MIN6 prolif-1 10 | MIN6 prolif-2 inactive
Cc1ccc(NS(=O)(=O)c2cccc(C(=O)O)c2)c(C)c1	none
CCOC(=O)/C(C(=Nc1ccccc1)Nc1ccccc1)=C(\C)O	MIN6 prolif-1 7.0 | MIN6 prolif-2 inactive
Cc1ccccc1Cc1c(C)nc2c(C(=O)N3CCN(Cc4ccc5c(c4)OCO5)CC3)cnn2c1C	none
C=CCNC(=O)c1onc(CSc2ccccc2)c1C(=O)NCC=C	none
O=C(NC1CCCC1)C1CCCN(S(=O)(=O)c2cccc3cccnc23)C1 (configuration not stated)	MIN6 prolif-1 9.5 | MIN6 prolif-2 inactive
CN(C)c1ccc(Cc2ccc(N(C)C)cc2)cc1	none (no result: MIN6 prolif-1)
Cc1ccc(Nc2nc3c(c(=O)[nH]2)CCCC3)cc1	MIN6 prolif-1 5.8 | MIN6 prolif-2 inactive
Cc1ccc(N2C(=O)CSCC2=O)cc1	none
CC1(C)CN2C(=O)c3ccccc3C2(C)S1 (configuration not stated)	MIN6 prolif-1 8.0 | MIN6 prolif-2 inactive
COCCN(Cc1cc2ccc(C)cc2[nH]c1=O)S(=O)(=O)c1ccccc1	MIN6 prolif-1 9.1 | MIN6 prolif-2 inactive
COc1ccc(CC(=O)NCCS(=O)(=O)N2CCN(c3ccccc3)CC2)cc1	MIN6 prolif-1 11 | MIN6 prolif-2 inactive
COc1ccc([N+](=O)[O-])cc1NC(=O)c1ccc(N2C(=O)CCC2=O)cc1	MIN6 prolif-1 7.8 | MIN6 prolif-2 inactive
CC(=O)Nc1ccc(/C(C)=N/NS(=O)(=O)c2ccc(C)cc2)cc1	none (no result: Myeloid diff MLP)
COc1ccc(NC(=O)Nc2ccccc2SC)cc1	none
CC(C)c1nc2n[nH]c(N)c2c2c1CCCC2	MIN6 prolif-1 6.1 | MIN6 prolif-2 inactive
Cc1ccc[n+](Cc2ccc([N+](=O)[O-])cc2)c1	none
COc1cc(-c2noc(C)c2C#CC2(O)CCCCC2)cc(OC)c1OC	MIN6 prolif-1 12 | MIN6 prolif-2 inactive
CCn1c(C)nc2cc(C(=O)N/N=C/c3ccc(OC)cc3)ccc21	MIN6 prolif-1 7.8 | MIN6 prolif-2 inactive
O=c1cc(-c2ccc(O)cc2)oc2cc(O)c(C3OC(CO)C(O)C(O)C3O)c(O)c12 (configuration not stated)	MIN6 prolif-1 9.0 | MIN6 prolif-2 inactive
Cc1nc(Nc2nc(CSc3nc4ccccc4[nH]3)cc(=O)[nH]2)nc2ccccc12	Myeloid diff MLP inconclusive
Cn1ccc2c(-c3ccc(C(N)=O)cc3)cc3c(c21)C1CCC3C1 (configuration not stated)	none (no result: MIN6 prolif-1)
Cc1cccn2c(=O)c3cc(C#N)c(=N)n(Cc4ccncc4)c3nc12	none (no result: Myeloid diff MLP, ABCB6 inh 2, Cardio protect, iPSC survival up)
COc1ccc(C(=O)NCCCNC(=O)c2cnccn2)cc1Br	MIN6 prolif-1 9.2 | MIN6 prolif-2 inactive
CN(C)CCCNC(=O)C[C@H]1C[C@H](C(=O)N2CCOCC2)[C@@]2(CCC3CCCC3)c3[nH]c4cc(-c5ccco5)ccc4c3CCN2C1=O	none (no result: MIN6 prolif-1)
CCN(CC)C(=S)SCC(=O)c1c(C)[nH]c2ccccc12	MIN6 prolif-1 0.0 | MIN6 prolif-2 inactive

High-throughput results as filed in PubChem BioAssay.
